Records with an inconclusive call do not appear. Calls of active or inactive are those of the source. Rule for the calls, unless noted: active = hit-call score of the fitted dose curve at least 0.9, where 1 is the maximum; inactive = score below 0.9.
Legend:
[1] = read-out: Phosphatase and tensin (PTEN), PTEN (gene 5728); test: LTEA_HepaRG_PTEN: Life Technologies and Expression Analysis (LTEA) Assay for Phosphatase and tensin (PTEN) using HepaRG (AID 2283523); conditions: mRNA level, 48 h; actives raise or lower the signal
Outline: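 Expression of PTEN is quantified in the human liver line HepaRG following two days of dosing (top concentration 100 uM, half-log dilutions, 0.5% DMSO). Values derive from bidirectional curve fitting relative to DMSO controls.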

[2] = read-out: solute carrier (SLC22A1), SLC22A1 (gene 6580); test: LTEA_HepaRG_SLC22A1: Life Technologies and Expression Analysis (LTEA) Assay for solute carrier (SLC22A1) using HepaRG (AID 2283524); conditions: mRNA level, 48 h; actives raise or lower the signal
Outline: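 Transcript induction or suppression of SLC22A1 in human HepaRG cultures is scored after 48 h chemical treatment, with DMSO (0.5%) as baseline for bidirectional fitting. Concentrations span eight half-log points topping at 100 uM.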

[3] = read-out: Pyruvate Dehydrogenase Kinase 4 (PDK4), PDK4 (gene 5166); test: LTEA_HepaRG_PDK4: Life Technologies and Expression Analysis (LTEA) Assay for Pyruvate Dehydrogenase Kinase 4 (PDK4) using HepaRG (AID 2283525); conditions: mRNA level, 48 h; actives raise or lower the signal
Outline: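 Eight-point, half-log concentration series (max 100 uM, 0.5% DMSO) applied to differentiated HepaRG cells for 48 h in duplicate. Endpoint: PDK4 mRNA induction or repression by qRT-PCR against DMSO baseline.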

[4] = read-out: NAD(P)H dehydrogenase [quinone] 1 (NQO1), NQO1 (gene 1728); test: LTEA_HepaRG_NQO1: Life Technologies and Expression Analysis (LTEA) Assay for NAD(P)H dehydrogenase [quinone] 1 (NQO1) using HepaRG (AID 2283526); conditions: mRNA level, 48 h; actives raise or lower the signal
Outline: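 In this assay, gene expression is read by qRT-PCR after 48 h exposure of HepaRG cells to eight concentrations (max 100 uM, half-log) in 0.5% DMSO. Each chemical runs in duplicate, and activity is scored relative to vehicle.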

[5] = read-out: Nuclear factor erythroid 2-related factor 2 (Homo sapiens) (UniProt Q16236); test: LTEA_HepaRG_NFE2L2: Life Technologies and Expression Analysis (LTEA) Assay for Nuclear factor erythroid 2-related factor 2 (NFE2L2) Transcription Factor using HepaRG (AID 2283527); conditions: mRNA level, 48 h; actives raise or lower the signal;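 note: TaqMan qRT-PCR transcript level normalised to ACTB GAPDH and POLR2A housekeeping genes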
Outline: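 Human liver HepaRG line treated in duplicate for 48 h with an eight-point series topping at 100 uM. Gene expression of NFE2L2 by qRT-PCR, bidirectionally fitted against the vehicle control.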

[6] = read-out: succinate dehydrogenase complex iron sulfur subunit B (SDHB), SDHB (gene 6390); test: LTEA_HepaRG_SDHB: Life Technologies and Expression Analysis (LTEA) Assay for succinate dehydrogenase complex iron sulfur subunit B (SDHB) using HepaRG (AID 2283528); conditions: mRNA level, 48 h; actives raise or lower the signal
Outline: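 HepaRG, 48 h exposure, 8-pt half-log series from 100 uM in 0.5% DMSO, duplicates. Readout: SDHB mRNA by Fluidigm qRT-PCR vs housekeeping genes; bidirectional fit relative to DMSO.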

[7] = read-out: Signal transducer and activator of transcription 3 (Homo sapiens) (UniProt P40763); test: LTEA_HepaRG_STAT3: Life Technologies and Expression Analysis (LTEA) Assay for Signal transducer and activator of transcription (STAT3) using HepaRG (AID 2283529); conditions: mRNA level, 48 h; actives raise or lower the signal
Outline: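 In this transcriptional endpoint, HepaRG cultures receive test chemicals at up to 100 uM for 48 h, tested in duplicate. STAT3 mRNA is normalized to ACTB, GAPDH and POLR2A.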

[8] = read-out: solute carrier (SLCO1B1), SLCO1B1 (gene 10599); test: LTEA_HepaRG_SLCO1B1: Life Technologies and Expression Analysis (LTEA) Assay for solute carrier (SLCO1B1) using HepaRG (AID 2283530); conditions: mRNA level, 48 h; actives raise or lower the signal
Outline: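 Differentiated human HepaRG cells, plated 48 h, switched to serum-free induction medium and exposed in duplicate for 48 h to 8 half-log concentrations (top 100 uM) in 0.5% DMSO. SLCO1B1 mRNA by TaqMan qRT-PCR, normalized to ACTB/GAPDH/POLR2A.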

[9] = read-out: sulfotransferase 2A1 (SULT2A1), SULT2A1 (gene 6822); test: LTEA_HepaRG_SULT2A1: Life Technologies and Expression Analysis (LTEA) Assay for sulfotransferase 2A1 (SULT2A1) using HepaRG (AID 2283531); conditions: mRNA level, 48 h; actives raise or lower the signal
Outline: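 Differentiated human HepaRG cells in serum-free induction medium were exposed for 48 h to eight half-log concentrations (top 100 uM, 0.5% DMSO). SULT2A1 mRNA was measured by qRT-PCR, normalized to ACTB, GAPDH and POLR2A, and fitted bidirectionally against DMSO.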

[10] = read-out: Transforming Growth Factor (TGFA), TGFA (gene 7039); test: LTEA_HepaRG_TGFA: Life Technologies and Expression Analysis (LTEA) Assay for Transforming Growth Factor (TGFA) using HepaRG (AID 2283532); conditions: mRNA level, 48 h; actives raise or lower the signal
Outline: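 Gene expression of TGFA was quantified by qRT-PCR after human HepaRG cells were treated for 48 h with test chemicals (eight concentrations, highest 100 uM, 0.5% DMSO). Activity in either direction was fitted relative to DMSO.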

[11] = read-out: Transforming Growth Factor (TGFB1), TGFB1 (gene 7040); test: LTEA_HepaRG_TGFB1: Life Technologies and Expression Analysis (LTEA) Assay for Transforming Growth Factor (TGFB1) Transporter using HepaRG (AID 2283533); conditions: mRNA level, 48 h; actives raise or lower the signal
Outline: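 Differentiated human HepaRG cells in serum-free induction medium were exposed in duplicate for 48 h to eight concentrations (top 100 uM, half-log steps, 0.5% DMSO). TGFB1 mRNA was quantified by qRT-PCR, normalized to ACTB, GAPDH, POLR2A, and fitted bidirectionally against DMSO.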

[12] = read-out: TIMP1, TIMP1 (gene 7076); test: LTEA_HepaRG_TIMP1: Life Technologies and Expression Analysis (LTEA) Assay for TIMP1 using HepaRG (AID 2283534); conditions: mRNA level, 48 h; actives raise or lower the signal;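 note: TaqMan qRT-PCR signal normalized to ACTB GAPDH and POLR2A housekeeping genes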
Outline: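 Differentiated human HepaRG cells in serum-free induction medium were exposed 48 h to chemicals (8 half-log concentrations, top 100 uM, 0.5% DMSO). TIMP1 mRNA was quantified by TaqMan qRT-PCR, normalized to ACTB/GAPDH/POLR2A; bidirectional fit versus DMSO.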

[13] = read-out: Tumor necrosis factor receptor 1 (TNFRSF1A), TNFRSF1A (gene 7132); test: LTEA_HepaRG_TNFRSF1A: Life Technologies and Expression Analysis (LTEA) Assay for Tumor necrosis factor receptor 1 (TNFRSF1A) using HepaRG (AID 2283535); conditions: mRNA level, 48 h; actives raise or lower the signal
Outline: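 Differentiated human HepaRG cells were exposed in duplicate for 48 h in serum-free induction medium to eight concentrations (top 100 uM, half-log steps, 0.5% DMSO). TNFRSF1A mRNA was quantified by qRT-PCR, normalized to ACTB, GAPDH and POLR2A, then fitted bidirectionally against DMSO.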

[14] = read-out: Thyroid Hormone Responsive (THRSP), THRSP (gene 7069); test: LTEA_HepaRG_THRSP: Life Technologies and Expression Analysis (LTEA) Assay for Thyroid Hormone Responsive (THRSP) using HepaRG (AID 2283536); conditions: mRNA level, 48 h; actives raise or lower the signal
Outline: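 Cell model: human HepaRG, approx. 100,000 cells/well, 0.5% DMSO vehicle. Exposure lasts 48 h; phenobarbital 1 mM serves as induction positive control. Gene expression is measured by qRT-PCR against three endogenous control genes.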

[15] = read-out: Cellular tumor antigen p53 (Homo sapiens) (UniProt P04637); test: LTEA_HepaRG_TP53: Life Technologies and Expression Analysis (LTEA) Assay for Tumor Protein P53 (TP53) using HepaRG (AID 2283537); conditions: mRNA level, 48 h; actives raise or lower the signal
Outline: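 HepaRG, 48 h exposure, top 100 uM, half-log 8-point, 0.5% DMSO vehicle, duplicates. Read: TP53 mRNA by TaqMan qRT-PCR, normalised to ACTB/GAPDH/POLR2A; bidirectional fit vs DMSO.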

[16] = read-out: UDP glucuronosyltransferase (UGT1A1), UGT1A1 (gene 54658); test: LTEA_HepaRG_UGT1A1: Life Technologies and Expression Analysis (LTEA) Assay for UDP glucuronosyltransferase (UGT1A1) using HepaRG (AID 2283538); conditions: mRNA level, 48 h; actives raise or lower the signal
Outline: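 mRNA induction or loss of UGT1A1, by TaqMan qRT-PCR, in duplicate HepaRG wells after 48 h exposure to half-log dilutions topping at 100 uM; DMSO (0.5%) served as baseline.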

[17] = read-out: UDP glucuronosyltransferase (UGT1A6), UGT1A6 (gene 54578); test: LTEA_HepaRG_UGT1A6: Life Technologies and Expression Analysis (LTEA) Assay for UDP glucuronosyltransferase (UGT1A6) using HepaRG (AID 2283539); conditions: mRNA level, 48 h; actives raise or lower the signal
Outline: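 Human HepaRG cells were dosed for 48 h in serum-free induction medium with 0.5% DMSO vehicle, eight-point half-log series from 100 uM, in duplicate. UGT1A6 mRNA was measured by qRT-PCR, normalized to ACTB, GAPDH, POLR2A, and fitted bidirectionally against DMSO.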

[18] = read-out: X-box binding protein 1 (XBP1), XBP1 (gene 7494); test: LTEA_HepaRG_XBP1: Life Technologies and Expression Analysis (LTEA) Assay for X-box binding protein 1 (XBP1) using HepaRG (AID 2283540); conditions: mRNA level, 48 h; actives raise or lower the signal
Outline: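 Differentiated human HepaRG cells in serum-free induction medium were exposed in duplicate for 48 h to eight half-log concentrations up to 100 uM in 0.5% DMSO. XBP1 mRNA was quantified by qRT-PCR, normalised to ACTB, GAPDH and POLR2A, with bidirectional fitting against DMSO.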

[19] = LTEA_HepaRG_LDH_cytotoxicity: Cytotoxicity Assessment in the Life Technologies and Expression Analysis (LTEA) Assay (AID 2283563; active = hit-call score of the fitted dose curve at least 0.9, where 1 is the maximum)
Outline: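 Differentiated human HepaRG cells, plated 48 h beforehand, were switched to serum-free induction medium and exposed for 48 h to eight half-log concentrations (top 100 uM) in 0.5% DMSO. LDH was measured in spent medium; activity was fitted relative to DMSO vehicle.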

[20] = ATG_XTT_Cytotoxicity: Cytotoxicity Assessment in the Attagene TRANS-FACTORIAL HepG2 Assay (AID 2283584; active = hit-call score of the fitted dose curve at least 0.9, where 1 is the maximum;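 for AC50: cells exposed to compound for 24 h before reading; active means loss of viability signal versus DMSO baseline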)
Outline: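 HepG2 human liver cells, transiently transfected with multiple GAL4-UAS reporter units, were dosed and read at 24 h by XTT as cell number. Loss of signal was fitted relative to DMSO negative control baseline.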

Measured: AC50

Chain of Cellular tumor antigen p53 (Homo sapiens) (P04637 whole entry, looked up): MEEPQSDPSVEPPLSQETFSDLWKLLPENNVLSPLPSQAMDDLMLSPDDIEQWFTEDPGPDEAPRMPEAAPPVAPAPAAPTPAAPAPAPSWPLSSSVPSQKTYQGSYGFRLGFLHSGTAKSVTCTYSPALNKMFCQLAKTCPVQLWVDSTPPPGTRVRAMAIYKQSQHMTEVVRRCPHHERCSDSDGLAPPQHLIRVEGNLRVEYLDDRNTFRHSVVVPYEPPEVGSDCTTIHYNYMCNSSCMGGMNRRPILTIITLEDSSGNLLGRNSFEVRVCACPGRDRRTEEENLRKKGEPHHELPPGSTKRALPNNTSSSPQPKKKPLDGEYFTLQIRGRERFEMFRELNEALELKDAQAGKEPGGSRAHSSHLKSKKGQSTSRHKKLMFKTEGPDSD
Chain of Nuclear factor erythroid 2-related factor 2 (Homo sapiens) (Q16236 whole entry, looked up): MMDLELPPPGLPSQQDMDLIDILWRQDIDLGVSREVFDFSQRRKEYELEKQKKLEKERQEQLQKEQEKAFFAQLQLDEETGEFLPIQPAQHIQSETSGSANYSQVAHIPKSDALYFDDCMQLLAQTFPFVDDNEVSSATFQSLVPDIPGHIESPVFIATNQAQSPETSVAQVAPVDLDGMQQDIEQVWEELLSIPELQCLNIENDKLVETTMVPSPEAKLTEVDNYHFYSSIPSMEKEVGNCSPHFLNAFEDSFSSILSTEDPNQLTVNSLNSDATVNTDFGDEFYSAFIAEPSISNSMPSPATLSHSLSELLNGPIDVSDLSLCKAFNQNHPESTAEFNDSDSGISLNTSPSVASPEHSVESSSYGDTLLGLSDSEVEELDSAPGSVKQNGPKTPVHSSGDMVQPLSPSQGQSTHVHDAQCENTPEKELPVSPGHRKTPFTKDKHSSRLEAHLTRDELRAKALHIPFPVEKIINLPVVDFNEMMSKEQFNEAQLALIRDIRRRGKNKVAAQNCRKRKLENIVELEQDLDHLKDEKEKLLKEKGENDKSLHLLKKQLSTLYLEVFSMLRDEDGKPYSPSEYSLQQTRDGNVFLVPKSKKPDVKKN
Chain of Signal transducer and activator of transcription 3 (Homo sapiens) (P40763 whole entry, looked up): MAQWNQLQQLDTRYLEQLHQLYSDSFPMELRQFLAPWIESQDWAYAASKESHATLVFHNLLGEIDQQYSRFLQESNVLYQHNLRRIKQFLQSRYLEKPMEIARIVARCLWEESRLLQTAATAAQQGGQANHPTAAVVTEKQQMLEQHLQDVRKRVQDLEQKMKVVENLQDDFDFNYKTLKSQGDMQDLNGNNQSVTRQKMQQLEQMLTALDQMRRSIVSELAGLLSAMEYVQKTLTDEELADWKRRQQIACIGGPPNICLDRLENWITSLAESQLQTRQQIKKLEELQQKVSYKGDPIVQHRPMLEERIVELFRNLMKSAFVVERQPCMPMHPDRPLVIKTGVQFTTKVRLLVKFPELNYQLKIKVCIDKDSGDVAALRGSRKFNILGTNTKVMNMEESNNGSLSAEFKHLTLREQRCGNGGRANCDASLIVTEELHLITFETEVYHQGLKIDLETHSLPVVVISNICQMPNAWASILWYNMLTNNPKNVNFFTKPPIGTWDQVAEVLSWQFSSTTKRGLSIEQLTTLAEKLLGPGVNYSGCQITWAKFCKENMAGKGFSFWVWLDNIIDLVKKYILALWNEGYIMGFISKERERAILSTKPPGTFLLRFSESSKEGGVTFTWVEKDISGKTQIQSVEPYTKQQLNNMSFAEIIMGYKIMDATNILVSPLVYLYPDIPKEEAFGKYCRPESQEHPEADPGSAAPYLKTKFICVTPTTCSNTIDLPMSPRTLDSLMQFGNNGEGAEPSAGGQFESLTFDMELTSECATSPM

CC(C)(C)OOC(C)(C)C
inactive: all assays above

CCOS(=O)(=O)OCC
not listed: [20]
inactive: all other assays above

CC(Cc1ccc(OCC(=O)O)cc1)NCC(O)c1csc(C(F)(F)F)n1 (stereo not drawn)
not listed: [20]
inactive: all other assays above

ClC1=C(Cl)C2(Cl)C3C(Cl)C(Cl)CC3C1(Cl)C2(Cl)Cl (stereo not drawn)
active: [11] 77 µM | [16] 2.81 µM | [20] 157 µM
inactive: all other assays above

Nc1ccc(Cl)cc1
active: [16] 36.5 µM
inactive: all other assays above

Reference: PubChem BioAssay (EPA / NIEHS)
